Source: PubChem
Only some compounds are listed: those with a hit (about 12% of all), similar ones and a draw of the others.
BAZ2B block = inhibitors of human BAZ2B bromodomain; AlphaScreen BAZ2B-H3K14Ac peptide displacement; Potency, µM (highest dose often 114 µM), for inactives: at the highest dose activity change, negative = inhibition, most hits filed as inhibitors; Q9UIF8; 360,000 tested, 4.4% active; note: % is set by controls: 0 for no effect and ±100 for the full control effect; nearly all actives have a fitted effect of over 60% in size
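Protein-peptide AlphaScreen: BAZ2B 50 nM, b-H3K14Ac 50 nM, 1x PBS pH 7.4 + 0.01% Tween-20. Preincubation 30 min RT; cpd 30 min RT (top 110 uM); beads 20 min RT, light-protected.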
Sfp PPTase inh = inhibitors of Bacillus subtilis Sfp phosphopantetheinyl transferase; 310,000 tested, 3.5% active; Q9F4F7; Potency, µM, for the others: largest response in the series, negative = inhibition, actives largely listed as inhibitors; Biochemical Sfp PPTase activity, qHTS;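 note: the enzyme is Sfp with the accession as filed and its product quenches rhodamine fluorescence; 0% = enzyme reaction without inhibitor and -100% = no enzyme wells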
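With Hepes-Na pH 7.6 buffer containing 10 mM MgCl2, Sfp (15 nM) modified BHQ-2-YbbR (12.5 uM) using rhodamine-CoA (5 uM). Two reads 30 minutes apart at 525/598 nm yielded each well's rate.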
HP1b chromo inh = inhibitors of HP1-beta chromodomain binding to methylated histone tails; AlphaScreen HP1-beta / biotin-H3K9me3 peptide binding; 390,000 tested, 0.56% active; Potency, µM (series often up to 114 µM), for inactives: at the top dose activity change, negative = inhibition, most hits filed as inhibitors; P83916; note: nearly all actives have a fitted effect of over 70% in size
Target sequence (P83916 whole entry, looked up): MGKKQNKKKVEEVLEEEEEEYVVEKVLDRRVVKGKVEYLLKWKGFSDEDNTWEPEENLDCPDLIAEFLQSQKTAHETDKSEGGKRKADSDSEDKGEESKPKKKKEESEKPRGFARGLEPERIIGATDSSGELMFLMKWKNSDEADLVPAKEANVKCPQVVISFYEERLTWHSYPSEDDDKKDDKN
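Compound inhibition of the preformed complex between 50 nM HP1-beta and 50 nM biotinylated H3K9me3 peptide was read by AlphaScreen. Buffer was PBS pH 7.4 with 0.01% Tween-20. Incubations ran 30 min at room temperature, with 10 ug/mL donor/acceptor beads.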
JMJD2A Tudor = blocks the human JMJD2A Tudor domain; O75164; AlphaScreen JMJD2A-Tudor / H3K4me3 peptide binding; Potency, µM (highest dose often 114 µM), inactives show at the highest dose activity change, negative = inhibition, usual class: inhibitors; 390,000 tested, 4.4% active; note: % is set by controls: 0 for no effect and ±100 for the full control effect; nearly all actives have a fitted effect of over 50% in size
PLK1 PBD inh = blocks phosphopeptide binding to human PLK1 polo-box domain; P53350; Plk1 PBD binding of FITC phosphopeptide, fluorescence polarization; Potency, µM, for inactives: max response, negative = inhibition, actives largely listed as inhibitors; 360,000 tested, 2.8% active; AID 720504; note: series mostly up to about 57 µM; % is set by controls: 0 for no effect and ±100 for the full control effect; nearly all actives have a fitted effect of over 65% in size
G9a block = G9a (human) methyltransferase inhibition; Potency, µM (titrated, usually from 102 µM), inactives show at the top dose activity, negative = inhibition, actives largely listed as inhibitors; 350,000 tested, 8.8% active; G9a H3K9 monomethylation, AlphaScreen, 2 h; Q96KQ7; note: % is set by controls: 0 for no effect and ±100 for the full control effect; nearly all actives have a fitted effect of over 75% in size
Target sequence (Q96KQ7 913-1193 limits assumed): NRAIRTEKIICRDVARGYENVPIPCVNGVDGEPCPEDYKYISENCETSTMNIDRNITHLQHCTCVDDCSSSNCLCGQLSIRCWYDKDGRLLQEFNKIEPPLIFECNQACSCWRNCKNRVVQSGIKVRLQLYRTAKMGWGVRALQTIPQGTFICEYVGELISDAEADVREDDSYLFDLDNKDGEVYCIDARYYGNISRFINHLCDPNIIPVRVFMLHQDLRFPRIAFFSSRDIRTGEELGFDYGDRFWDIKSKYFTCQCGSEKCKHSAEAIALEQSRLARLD
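Step 1: enzyme (final 20 nM) with compound, 15 min RT. Step 2: substrate peptide 500 nM and SAM 20 uM, 2 h RT. Step 3: anti-H3K9me1 antibody and AlphaScreen beads, 10 min, then plate read.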
* marks the source's active call; other numbers are inactive results; ? = inconclusive; . = not tested or not shown; ! = repeats disagree; [ ] = another dose, or the depositor's remark. Calls come from the whole dose curve; as a rule, active = well fitted curve in the direction sought with a large enough effect; inconclusive = small, poorly fitted or top-dose-only effect, or another doubt; inactive = no such curve, though single readings can be large; an effect the other way counts as inactive or inconclusive. Potency is the fitted concentration of half-maximal effect.

SMILES	BAZ2B block	Sfp PPTase inh	HP1b chromo inh	JMJD2A Tudor	PLK1 PBD inh	G9a block
Cc1cc(C2N=C(N)Nc3nc4ccccc4n32)c(C)n1-c1ccccc1Cl (stereo unspecified)	?	2.8µM*	-6%	?	-1%	?
COc1ccc(-c2nc3ncccc3n2O)cc1	-18%	4%	15%	-6%	-7%	5%
CCOc1ccccc1NC(=O)Cn1c(=O)n(CCCC(=O)NCCc2ccc(C)cc2)c(=O)c2ccccc21	-1%	.	50%	-3%	.	-2%[59 µM]
COc1cc(/C=N/NC(=O)COc2ccccc2C)ccc1OC(=O)c1cccs1	-27%	10%	14%	25%	2%	.
CC(C)(CNS(=O)(=O)c1cccs1)N1CCOCC1	.	.	19%[57 µM]	8%	1%	.
O=C(NC1CCCC1)C(c1ccccc1)N(Cc1ccccc1)C(=O)c1csnn1 (stereo unspecified)	4%	7%	15%	-10%	-1%	20%
COc1ccc(NC(=O)CSc2nnc(-c3ccccn3)n2N)cc1Cl	?	1%	27%	-24%	-2%	-37%
CCOc1c(Cl)cc(CNCc2ccccn2)cc1OC	56µM*	3%	61%	-25%	1%	40µM*
CCN(CC)C(=O)CSc1n[nH]c(=S)n1N	-38%	50µM*	1%	-1%[11.4 µM]	-29%	.
CCCSc1nnc(Cc2cc(=O)[nH]c(=O)[nH]2)n1-c1cc(C)ccc1C	-5%	3%	41%	14µM*	-15%	?
CCOc1ccc(NS(=O)(=O)c2ccc3[nH]cc(C(=O)N(C)Cc4ccccc4)c(=O)c3c2)cc1	?	.	-35%	-24%	.	?
Nc1ccc(Nc2ccc([N+](=O)[O-])cc2[N+](=O)[O-])cc1	28µM*	0%	?	?	-2%	45µM*
c1ccc2ncccc2c1	.	.	19%	-18%	-10%	.
COc1cccc(-c2nc(-c3ccccc3)nc(N3CCN(C)CC3)c2C#N)c1	?	-27%	-9%	56µM*	-2%	50µM*
Cc1cccc(OCCNc2cc(N3CCN(C)CC3)ccc2[N+](=O)[O-])c1	?	-10%	50µM*	40µM*	-2%	17%[59 µM]
CCOC(=O)c1c(C)sc(-c2c(-c3cc(C)ccc3C)[nH]c3c2c(=O)[nH]c(=O)n3C)c1O	50µM*	.	10%	-27%	.	?
Cc1ccc(Cl)c(OC(=O)C2CSC3(C)CCC(=O)N23)c1 (stereo unspecified)	9%	.	47%	-5%	-3%	15%[0.501 µM]
COc1cccc(CCNC(=O)CCCC(=O)c2ccccc2)c1	3%	16%	46%	4%	-1%	0%[12.7 µM]
Cc1ccc(NC(=S)NC(=O)C2CCCC2)cc1C	-8%	-6%	54%	6%	-18%	35µM*
Cc1cccc(Nc2nc(-c3ccc(O)c(O)c3)cs2)n1	50µM*	-12%	?	?	-2%	40µM*
COc1ccc(C(C)(NC(C)=O)c2nc(/C=C/c3ccccc3)cs2)cc1 (stereo unspecified)	.	.	.	.	2%	.
CCc1c(C)nc2cc(-c3ccc(OC)c(OC)c3)nn2c1NCC1CC1	-37%	22µM*	-9%	?	1%	56µM*
O=C(CN(Cc1ccco1)C(=O)c1cccc(F)c1)Nc1ccccc1C(F)(F)F	-3%	.	18%	-10%	-9%	-7%[12.7 µM]
Clc1ccc(/C=N/N2CCCCC2)cc1	-38%	10%	-12%	50µM*	-2%	-36%[59 µM]
CCCC1(c2ccsc2)NC(=O)NC1=O (stereo unspecified)	.	.	29%	-7%	-9%	.
SMILES	BAZ2B block	Sfp PPTase inh	HP1b chromo inh	JMJD2A Tudor	PLK1 PBD inh	G9a block
O=C(Nc1ccc2c(c1)OCO2)c1ccc(N2CCCC2)c([N+](=O)[O-])c1	35µM*	-3%	?	?	-16%	10µM*
COc1ccc(NC(=O)Cc2ccc(NC(=O)N3CCCCc4ccccc43)cc2)c(OC)c1	-35%	.	14%	-33%	.	-9%[59 µM]
COc1ccc(-c2cccc(NS(=O)(=O)c3cc(C)c(Cl)cc3C)c2)nn1	-11%	.	4%[57 µM]	-29%	.	7%[59 µM]
CNC(=O)c1sc2nc(-c3ccc(OC)cc3)cn2c1C	?	12%	14%	-31%	-3%	50µM*
CC(=O)Nc1ccc(-c2ccnc3c2CC(C)(C(=O)NCc2cccc(Cl)c2)O3)cc1 (stereo unspecified)	.	.	.	.	4%	.
CC(=O)Nc1ccc(NC(=O)c2ccccc2-n2cnnn2)cc1	1%	.	19%	16%	4%	?
CN(/N=C/c1ccc([N+](=O)[O-])o1)c1ccccc1	14µM*	3%	35µM*	32µM*	-7%	22µM*
Cc1cccc(OCC(=O)NC(=S)N2CCCc3ccccc32)c1	45µM*	79µM*	?	50µM*	-15%	11µM*
Cc1csc(NC(=O)Cc2coc3cc(C)c(C(C)C)cc23)n1	?	19%	15%	-32%	-5%	45µM*
CC(C)C(C(=O)NCC1CCCO1)N(Cc1ccccc1)C(=O)CNS(=O)(=O)c1ccccc1 (stereo unspecified)	-1%	1%	29%	-9%	0%	10%
CC1Cc2ccccc2N1S(=O)(=O)c1cccc(C(=O)N2CC(=O)Nc3ccccc32)c1 (stereo unspecified)	-1%	0%	16%	-27%	-12%	71µM*
COc1ccc(N(Cc2cc3ccc(C)cc3[nH]c2=O)C(=O)c2ccco2)cc1	12%	?	34%	-1%	-7%	71µM*
Cc1ccnc(NS(=O)(=O)c2ccc(C(C)(C)C)cc2)c1	-4%	8%	.	.	.	9%
CCCN(C(=O)CSc1ncccn1)C1CCS(=O)(=O)C1 (stereo unspecified)	.	.	30%	-15%	-9%	.
COc1ccc(OC)c(CCNC(=O)CCc2nnc3ccc(N4CCOCC4)nn23)c1	-37%	5%	4%	?	30µM*	11%
Cc1ccc2c(c1)c1c(c(=O)n(-c3ccccc3C)c(=O)n1Cc1ccccc1F)n2C	1%	.	44%	10%	.	-2%[59 µM]
CC(C)CN1CCC2(CC1)CCN(C(=O)c1csnn1)CC2	.	?	.	.	.	0%[12.7 µM]
Cn1c(CC(=O)Nc2ccccc2)n[nH]c1=S	-12%	7%	25%	5µM*	-10%	14%
C/C=C(\C)C(=O)OC1CC(C)(C)C[C@H]2C3=CC[C@@H]4[C@@]5(C)CCC(O[C@@H]6O[C@@H](C(=O)O)[C@@H](O)C(O[C@@H]7OC[C@H](O)[C@@H](O)[C@@H]7O[C@@H]7OC(CO)C(O)[C@@H](O)[C@@H]7O)C6O[C@@H]6OC(CO)C(O)C(O)C6O)[C@@](C)(CO)[C@@H]5CC[C@]4(C)[C@]3(C)CC(O)[C@@]12CO (stereo partly specified)	.	.	11%	79µM*	-27%	.
CC1(C)Cc2ccccc2C(N/N=C/c2cccc(F)c2)=N1	-7%[57.1 µM]	8%	58%	?	?	40µM*
Cc1ccc(CC(NC(=O)C2CCCCC2)C(=O)O)cc1 (stereo unspecified)	.	.	13%	-19%	-15%	.
Cc1cc(C)c2cc(C#N)c(NCCCN)nc2c1	.	.	.	.	-7%	.
Cc1ccc(S(=O)(=O)N2CCN(CC(=O)N/N=C\c3ccc(O)c(O)c3)CC2)cc1	-24%	?	30%	-13%	1%	40µM*
COc1cccc(N2CCN(c3ccc4nnc(CCC(=O)Nc5cccc(C(C)=O)c5)n4n3)CC2)c1	-11%	8%	7%	16µM*	21µM*	11%[59 µM]
